Laboratory results: PubChem BioAssay
Active and inactive are the calls of the source.

Legend:
Albumin (Bos taurus) = Albumin (Bos taurus) (UniProt P02769); assay: compounds binding labelled BSA control protein – biochemical, small-molecule microarray, Alexa647 label, 635/667 nm fluorescence, artefact control for SMM control protein annotation, profiling panel (AID 1118); settings: BSA-A647 binding, fluorescence 635 nm, higher = more signal;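 also: score merges 667 nm emission intensity and signal-to-noise per printed compound spot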
Albumin (Bos taurus), sequence (P02769 whole entry, looked up): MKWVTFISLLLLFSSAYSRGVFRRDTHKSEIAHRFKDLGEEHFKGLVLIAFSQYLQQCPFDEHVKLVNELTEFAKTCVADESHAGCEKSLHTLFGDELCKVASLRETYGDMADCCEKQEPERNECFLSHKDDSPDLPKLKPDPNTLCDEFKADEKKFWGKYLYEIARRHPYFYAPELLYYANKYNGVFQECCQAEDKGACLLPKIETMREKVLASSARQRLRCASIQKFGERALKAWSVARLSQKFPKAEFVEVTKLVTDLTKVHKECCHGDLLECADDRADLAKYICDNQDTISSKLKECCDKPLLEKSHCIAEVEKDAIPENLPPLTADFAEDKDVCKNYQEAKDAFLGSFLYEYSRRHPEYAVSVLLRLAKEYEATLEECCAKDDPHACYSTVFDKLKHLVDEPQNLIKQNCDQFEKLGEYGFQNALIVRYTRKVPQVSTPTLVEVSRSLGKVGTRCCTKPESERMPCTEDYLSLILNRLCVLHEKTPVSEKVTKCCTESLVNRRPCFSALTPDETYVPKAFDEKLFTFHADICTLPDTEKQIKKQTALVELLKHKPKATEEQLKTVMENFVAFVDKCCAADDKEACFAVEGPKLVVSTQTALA

[1] = probe aXIP binding to arrayed compounds – biochemical, NeuroSMM set, 635/667 nm fluorescence, primary screen (AID 1119); settings: small-molecule microarray, higher = more signal, called active from +8 up or from −8 down;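 also: probe is the protein aXip251-270 applied at 1 µg/mL to compound-printed slides; binding of probe to printed compounds measured as 667 nm fluorescence plus signal to noise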
[2] = probe aNOTCH3 binding on compound microarray – biochemical, small-molecule microarray, 635/667 nm fluorescence, primary screen (AID 1120); settings: higher = more signal;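 also: probe is a biotin-tagged antibody raised against NOTCH3 rather than NOTCH3 protein; score merges spot fluorescence near 667 nm with spot signal to noise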
[3] = probe aNOTCH2 binding on compound microarray – biochemical, small-molecule microarray, 635/667 nm fluorescence, primary screen (AID 1121); settings: higher = more signal;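 also: score merges feature fluorescence read at 667 nm with its signal to noise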
[4] = target: Carbonic anhydrase 2 (Homo sapiens) (UniProt P00918); assay: compounds binding carbonic anhydrase 2 – biochemical, small-molecule microarray, Alexa647-labelled CAII, profiling panel (AID 1122); settings: CAII-A647 binding fluorescence, higher = more signal
[5] = COS7 lysate on small-molecule microarray, probe aHis, 635 nm (AID 1123); settings: COS7 cell lysate, fluorescence, higher = more signal;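 also: z-score combines 667nm fluorescence intensity with signal-to-noise per printed compound spot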
[6] = probe aLAP1 signal on lysate-treated microarray – cell lysate, small-molecule microarray, COS7 lysate, primary screen (AID 1124); settings: probe aLAP1, fluorescence, higher = more signal;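 also: lysate comes from COS7 cells expressing LAP1 and is applied at 0.3 µg/mL; score merges spot fluorescence near 667 nm with signal-to-noise over triplicate slides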
Sam68 (KHDRBS1) = assay: compounds binding KHDRBS1 protein – biochemical, small-molecule microarray, 635 nm fluorescence, primary screen (AID 1125); settings: higher = more signal;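 also: score merges 667 nm channel intensity with signal to noise over triplicate slides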
[7] = test system: Chordin-like protein 2 (CHRDL2); assay: compounds binding chordin-like 2 – biochemical, small-molecule microarray, 635 nm fluorescence, primary screen (AID 1126); settings: fluorescence 635 nm, higher = more signal;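 also: printed compound slides probed with Chrdl2 protein at 4 µg/mL for 1 h at 4 C; score merges 667 nm emission intensity with signal to noise over three replicate slides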
[8] = target: Concanavalin-A (Canavalia ensiformis) (UniProt P02866); assay: compounds binding concanavalin A lectin – biochemical, small-molecule microarray, Alexa647 label, 635 nm, artefact control for SMM control protein annotation, primary screen (AID 1127); settings: ConA-A647 binding fluorescence, higher = more signal;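 also: z combines 667 nm emission intensity with signal-to-noise across three replicate slides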
Concanavalin-A (Canavalia ensiformis), sequence (P02866 whole entry, looked up): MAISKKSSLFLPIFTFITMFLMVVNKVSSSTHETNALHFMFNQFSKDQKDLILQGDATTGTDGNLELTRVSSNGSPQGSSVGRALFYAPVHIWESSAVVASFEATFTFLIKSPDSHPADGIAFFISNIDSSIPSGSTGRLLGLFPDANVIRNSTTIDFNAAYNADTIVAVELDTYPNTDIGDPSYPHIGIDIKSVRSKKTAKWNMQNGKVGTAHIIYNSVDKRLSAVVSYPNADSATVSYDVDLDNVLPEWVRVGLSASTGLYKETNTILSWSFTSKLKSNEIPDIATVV

[9] = compounds binding Alexa647 anti-His antibody – biochemical, small-molecule microarray, 635 nm fluorescence, artefact control for SMM control protein annotation, primary screen (AID 1128); settings: higher = more signal;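 also: score merges feature fluorescence with signal-to-noise for each printed compound spot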
[10] = test system: Human papillomavirus type 1a E7 protein (residues 1-88); assay: HPV1a E7 small-molecule binders, primary screen, biochemical, small-molecule microarray, residues 1-88, 635 nm (AID 1129); settings: small-molecule microarray binding, fluorescence 635 nm; higher = more signal
[11] = target: Focal adhesion kinase 1 (Homo sapiens) (UniProt Q05397); assay: PTK2 protein binding on printed compound slides – biochemical, small-molecule microarray, 635/667 nm fluorescence, BSA, DTT, primary screen (AID 1130); settings: 635 nm fluorescence, higher = more signal;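 also: composite of spot emission at 667 nm and signal to noise over triplicate slides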
Focal adhesion kinase 1 (Homo sapiens), sequence (Q05397 whole entry, looked up): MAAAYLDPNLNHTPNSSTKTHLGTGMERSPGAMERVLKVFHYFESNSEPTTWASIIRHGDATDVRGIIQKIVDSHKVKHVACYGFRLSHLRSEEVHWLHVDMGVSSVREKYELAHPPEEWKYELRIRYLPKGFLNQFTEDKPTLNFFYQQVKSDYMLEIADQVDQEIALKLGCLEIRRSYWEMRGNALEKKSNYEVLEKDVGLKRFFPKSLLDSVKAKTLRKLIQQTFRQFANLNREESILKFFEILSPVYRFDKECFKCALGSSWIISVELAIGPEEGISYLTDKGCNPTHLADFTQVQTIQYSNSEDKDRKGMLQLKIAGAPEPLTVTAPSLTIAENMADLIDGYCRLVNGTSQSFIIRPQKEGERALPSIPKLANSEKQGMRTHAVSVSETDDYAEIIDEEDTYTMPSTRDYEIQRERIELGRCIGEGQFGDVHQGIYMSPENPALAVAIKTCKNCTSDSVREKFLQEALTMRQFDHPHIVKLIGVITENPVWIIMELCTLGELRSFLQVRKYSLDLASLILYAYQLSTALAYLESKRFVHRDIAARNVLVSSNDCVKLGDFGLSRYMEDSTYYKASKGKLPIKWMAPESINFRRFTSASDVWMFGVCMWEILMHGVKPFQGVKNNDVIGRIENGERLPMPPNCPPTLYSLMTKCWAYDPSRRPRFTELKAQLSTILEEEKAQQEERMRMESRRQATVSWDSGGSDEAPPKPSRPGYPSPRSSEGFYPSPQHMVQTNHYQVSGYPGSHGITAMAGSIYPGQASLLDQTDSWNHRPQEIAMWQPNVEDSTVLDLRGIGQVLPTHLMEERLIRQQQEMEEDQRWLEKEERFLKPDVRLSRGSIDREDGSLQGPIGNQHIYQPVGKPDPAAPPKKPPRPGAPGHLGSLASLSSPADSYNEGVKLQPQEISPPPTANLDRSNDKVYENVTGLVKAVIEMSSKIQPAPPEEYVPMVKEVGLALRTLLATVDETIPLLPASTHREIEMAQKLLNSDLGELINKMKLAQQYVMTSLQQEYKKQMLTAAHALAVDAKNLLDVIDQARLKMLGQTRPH

[12] = test system: Fibrinogen (Alexa647-labelled); assay: Alexa647-fibrinogen binding to printed small molecules – biochemical, small-molecule microarray, 635/667 nm fluorescence, artefact control for SMM control-protein annotation, profiling panel (AID 1131); settings: fibrinogen-A647 binding fluorescence, higher = more signal;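 also: z-score merges 667 nm fluorescence with per-spot signal-to-noise over triplicate slides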
[13] = target: Follistatin (Homo sapiens) (UniProt P19883); assay: FST protein binding to printed compounds – biochemical, small-molecule microarray, 635/667 nm fluorescence, primary screen (AID 1132); settings: 635 nm fluorescence, higher = more signal
Follistatin (Homo sapiens), sequence (P19883 whole entry, looked up): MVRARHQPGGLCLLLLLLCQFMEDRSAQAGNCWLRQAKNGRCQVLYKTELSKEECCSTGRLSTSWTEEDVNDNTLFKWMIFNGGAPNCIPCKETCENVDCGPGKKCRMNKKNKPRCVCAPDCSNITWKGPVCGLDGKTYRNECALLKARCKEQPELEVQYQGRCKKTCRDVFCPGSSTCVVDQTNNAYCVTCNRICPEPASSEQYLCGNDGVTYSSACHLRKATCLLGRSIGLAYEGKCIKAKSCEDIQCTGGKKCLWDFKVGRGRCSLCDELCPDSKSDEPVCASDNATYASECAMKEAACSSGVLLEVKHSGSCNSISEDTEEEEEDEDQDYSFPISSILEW

[14] = target: Fibroblast growth factor 2 (Homo sapiens) (UniProt P09038); assay: basic fibroblast growth factor binding to printed compounds – biochemical, small-molecule microarray, 635/667 nm fluorescence, primary screen (AID 1133); settings: FGF2, fluorescence 635/667, higher = more signal
Fibroblast growth factor 2 (Homo sapiens), sequence (P09038 whole entry, looked up): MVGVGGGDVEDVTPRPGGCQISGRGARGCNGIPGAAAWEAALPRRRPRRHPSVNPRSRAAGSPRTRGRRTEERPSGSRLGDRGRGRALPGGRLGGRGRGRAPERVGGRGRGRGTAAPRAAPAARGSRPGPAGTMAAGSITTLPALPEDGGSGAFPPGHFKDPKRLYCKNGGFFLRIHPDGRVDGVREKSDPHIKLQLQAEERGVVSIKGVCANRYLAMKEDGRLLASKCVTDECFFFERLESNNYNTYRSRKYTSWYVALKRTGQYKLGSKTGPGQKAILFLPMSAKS

[15] = JC-1 mitochondrial potential readout, lung cancer cells – cell-based, A549, JC-1 fluorescence, basal, 24 h, 100 nL, profiling panel (AID 1138); settings: higher = more signal;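 also: A549 lung adenocarcinoma cells under basal conditions with no added stimulus; test concentration not given here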
Lefty1 = Lefty1 protein binding to printed compounds – biochemical, small-molecule microarray, 635/667 nm fluorescence, primary screen (AID 1139); settings: fluorescence 635/667, higher = more signal
[16] = test system: wheat germ agglutinin (Triticum aestivum), Alexa647-labelled; assay: Alexa647-WGA lectin binding to printed small molecules – biochemical, small-molecule microarray, 635/667 nm fluorescence, artefact control for SMM control-protein annotation, profiling panel (AID 1140); settings: WGA-A647 binding, 635 nm fluorescence, higher = more signal;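 also: score merges 667 nm feature emission with signal to noise over triplicate slides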
[17] = target: Luciferin 4-monooxygenase (Photinus pyralis) (UniProt P08659); assay: inhibition of purified Photinus pyralis luciferase – biochemical, luminescence, purified enzyme, 2006 set, primary screen (AID 1141); settings: purified firefly luciferase, SteadyGlo luminescence, 30 min; higher = more signal, called active from +8 up or from −8 down;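 also: cell-free assay with purified firefly luciferase at 100 ng per well in PBS; test concentration not given here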
Luciferin 4-monooxygenase (Photinus pyralis), sequence (P08659 whole entry, looked up): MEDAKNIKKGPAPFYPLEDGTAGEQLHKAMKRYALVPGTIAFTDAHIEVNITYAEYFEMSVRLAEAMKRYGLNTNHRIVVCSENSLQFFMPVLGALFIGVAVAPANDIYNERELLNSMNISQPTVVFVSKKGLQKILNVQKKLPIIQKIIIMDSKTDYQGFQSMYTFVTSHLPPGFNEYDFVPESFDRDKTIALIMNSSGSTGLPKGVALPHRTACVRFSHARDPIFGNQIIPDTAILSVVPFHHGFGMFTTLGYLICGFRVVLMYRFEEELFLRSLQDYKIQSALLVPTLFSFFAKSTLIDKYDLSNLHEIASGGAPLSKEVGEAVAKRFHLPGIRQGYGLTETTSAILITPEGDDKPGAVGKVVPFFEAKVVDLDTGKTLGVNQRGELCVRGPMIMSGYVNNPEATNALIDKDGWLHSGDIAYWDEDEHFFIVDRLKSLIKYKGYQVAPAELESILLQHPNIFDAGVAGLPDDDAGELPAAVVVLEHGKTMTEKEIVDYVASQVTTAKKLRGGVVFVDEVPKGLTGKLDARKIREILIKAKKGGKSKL

| SMILES | composite z-score (Albumin (Bos taurus)) | composite Z-score [1] | composite z-score [2] | composite z-score [3] | composite z-score [4] | composite z-score [5] | composite z-score [6] | composite z-score (Sam68 (KHDRBS1)) | composite z-score [7] | composite z-score [8] | composite z-score [9] | composite z-score [10] | composite z-score [11] | composite z-score [12] | composite z-score [13] | composite z-score [14] | z-score [15] | composite z-score (Lefty1) | composite z-score [16] | z-score [17] |
| --- | --- | --- | --- | --- | --- | --- | --- | --- | --- | --- | --- | --- | --- | --- | --- | --- | --- | --- | --- | --- |
| O=C(NCc1ccc(F)cc1)[C@H]1C[C@H]2C(=O)NCC(=O)N2[C@H]1c1ccc(O)cc1 | -0.447 | 0.534 (inactive) | 0.0066 | -0.084 | 0.694 | 1.43 | 0.112 | 1.07 | 0.491 | 0.8 | 1.63 | -0.121 | 0.0061 | 0.611 | 1.45 | 1.89 | 0.576 | 1.35 | 0.187 | -0.0852 (inactive) |
| CCOC(=O)C[C@H]1[C@H](OC(=O)Cc2ccc3c(c2)OCO3)[C@@H](NC(=O)c2ccc3ccccc3n2)c2cc(OCCCO)ccc2N1C(=O)c1ccccc1 | -0.233 | 0.221 (inactive) | -0.124 | -0.18 | 0.0645 | 0.109 | -0.115 | 0.416 | 0.528 | 0.321 | -0.0867 | 0.381 | -0.0076 | 0.364 | 0.803 | 0.902 | 2.23 | 0.755 | 0.326 | -0.992 (inactive) |
| CC(=O)NCCCC[C@@H]1NC(=O)[C@@H]2C[C@H](C(=O)NCCCCCN)[C@H](c3cccc(OCCO)c3)N2C1=O | 0.379 | 0.36 (inactive) | 0.324 | 0.0181 | 0.697 | 0.812 | 0.0312 | 0.803 | 0.56 | 1.11 | 0.586 | 1.04 | 0.295 | 0.97 | 1.37 | 1.6 | 0.989 | 1.03 | 0.79 | 0.159 (inactive) |
| CCCCN1CC=CC23O[C@@H]4/C=C\CCC(C)OC(=O)C4[C@H]2C(=O)N(CCCO)[C@@H]3C1=O (stereo not given in full) | -0.741 | 0.986 (inactive) | -0.41 | -0.171 | 0.283 | -0.0462 | 0.359 | -0.62 | -1.38 | 0.12 | 1.41 | -0.708 | -0.198 | -0.992 | -0.885 | -1.24 | -0.573 | -0.46 | -0.588 | 0.821 (inactive) |
| CC(CO)N1C(=O)[C@]2(C)C3C(=O)OCCC/C=C\[C@H]3OC23C=CCN(c2ccc(Cl)cc2)C(=O)[C@@H]13 (stereo not given in full) | 0.739 | -0.462 (inactive) | -0.186 | -0.14 | 0.867 | -0.354 | 0.644 | -1.61 | 0.217 | -0.474 | -0.263 | -0.48 | 1.53 | -0.316 | -0.568 | -0.85 | 0.444 | -0.506 | -0.335 | -0.53 (inactive) |
